From PubChem BioAssay (EPA / NIEHS)
Active and inactive are the calls of the source. How the source made its calls: active means hit-call score of the fitted dose curve at least 0.9, where 1 is the maximum; inactive means score below 0.9.

What follows are compounds tested on UDP glucuronosyltransferase (UGT1A1), UGT1A1 (gene 54658) (assay: LTEA_HepaRG_UGT1A1: Life Technologies and Expression Analysis (LTEA) Assay for UDP glucuronosyltransferase (UGT1A1) using HepaRG (AID 2283538)). Conditions: mRNA level, 48 h; actives raise or lower the signal.
Description: LTEA_HepaRG is a cell based, multiplexed-readout assay that uses HepaRG, a human liver cell line, with measurements taken at 48 hours after chemical dosing on a 96-well plate.LTEA_HepaRG_UGT1A1 is one of 102 assay component(s) measured in the LTEA HepaRG cell culture assay. It is a marker of Steatosis/NR mediated metabolism.Data from the assay component LTEA_HepaRG_UGT1A1 was analyzed into 1 endpoint. This assay endpoint, LTEA_HepaRG_UGT1A1, was analyzed with bidirectional fitting relative to DMSO as the negative control and baseline of activity. Using a type of inducible reporter, measures of mRNA induction for gain or loss-of-signal activity can be used to understand regulation of transcription factor activity. To generalize the intended target to other relatable targets, this assay endpoint is annotated to the transferase intended target family, where the subfamily is glucuronosyltransferase.
A total of 1060 chemcials from the ToxCast library were tested in eight-point concentration-response experiments. Cell culture and cytotoxicity assays were conducted at Thermo Fisher Scientific's Custom Services facility (Madison, WI). A single lot of human HepaRG cells (Thermo Fisher Scientific, Frederick, MD) was used for the cell culture experiments. 96-well format collagen type I coated plates of human HepaRG cells were prepared using established methods. Briefly, cryopreserved HepaRG cells were thawed, plated at a density of approximately 100,000 cells/well in HepaRG Thaw, Plate, and General Purpose media (HPRG770, Thermo Fisher Scientific), and incubated for 48 hours. 0.5% DMSO was selected as vehicle control to balance the requisite need of DMSO in HepaRG cultures to maintain differentiation (for example, baseline metabolism, proportions of hepatocytes vs. cholangiocytes), while enabling further hepatic receptor pathway activation (for example, PXR and CAR) in response to chemical exposure. 48 hours after plating, the culture medium was replaced with HepaRG Serum-Free Incudtion Media. Cells were exposed to each test chemical in duplicate and maintained in CO2 incubators for another 48 hours. Chemical plates were thawed to room temperature and 200x concentrations of treatment groups were prepared. 8-point conentration-reponse curves were made with the highest exposure at 100 uM, followed by half-log dilutions, all in 0.5% DMSO. Each test plate contained variouse controls, induction positive controls (1mM phenobarbital), cytotoxicity positive controls ([…] aflatoxin B1), vehicle controls (0.5% DMSO), and total lysis controls (0.5% DMSO). Cell morphology images were taken using an Essen IncuCyte FLR automated microscope, with six 96-well plates imaged in about 24 minutes. Images were captured and exported and JPEG files. Spent culture media was transfered to black-well plates for the LDH assay, and remaining media was sorted at -80 C for later use. Cells were treated with RLT buffer and frozen until shipped for gene expression analysis. Total RNA was isolated from the cell suspension in 75 uL of Buffer RLT (Qiagen, Germantown, MD 20874) by Quintiles/Expression Analysis (Durham, NC) using a custom isolation procedure. Total RNA from each plate well was transferred to a preamplification plate. Fluidigm's 96.96 Dynamic ArrayTM (Fluidigm, Amsterdam, the Netherlands) technology was used for gene expression analyses by quantitative reverse transcription polymerase chain reaction (qRT-PCR, performed by Quintiles/Expression Analysis, Durham, NC)89. Standard TaqManTM Assays (Applied Biosystems/ThermoFisher Scientific, Foster City, CA) were used to assess the expression of 93 genes selected based on their selectivity and sensitivity to important hepatic receptors known to be modulated by environmental chemicals; importance in human hepatocyte functionality; and hepatotoxicity. […]

**Q.** For `CC(C)O.CC(C)O.OCCN(CCO)CCO.OCCN(CCO)CCO.[Ti]`, which outcome is on record?
**A.** inactive

**Q.** With `CN(C)C(=S)S` as the compound, how does the outcome read?
**A.** inactive

**Q.** With `O=C(N[C@H]1CN2CCC1CC2)c1ccc2c(c1)OCCO2` as the compound, how does the outcome read?
**A.** inactive

**Q.** How did the outcome turn out when `Clc1cccc(Cl)c1Cl` was run?
**A.** inactive

**Q.** With `COc1ccccc1N` as the compound, how does the outcome read?
**A.** inactive

**Q.** With `OCCN(CCO)CCO` as the compound, how does the outcome read?
**A.** inactive

**Q.** `CC(C)(C)c1ccccc1O` was tested. Which AC50 did it give?
**A.** 4.14 µM (active)

**Q.** `CCCCCCCCCCCCc1cccc(S(=O)(=O)O)c1` was tested. Which AC50 did it give?
**A.** 22.9 µM (active)

**Q.** For `N#Cc1cccnc1`, which outcome is on record?
**A.** inactive

**Q.** `Clc1cccc(Cl)c1` was tested. Which outcome did it give?
**A.** inactive

**Q.** With `Oc1c(Cl)cc(Cl)cc1Cl` as the compound, how does the outcome read?
**A.** inactive

**Q.** For `Oc1cc(Cl)c(Cl)cc1Cl`, which outcome is on record?
**A.** inactive

**Q.** How did the outcome turn out when `Cc1cc(C)cc(C)c1` was run?
**A.** inactive

**Q.** `O=C(O)C1(c2ccc3c(c2)OC[C@H](Cc2ccc(-c4ccccc4)cc2)[C@H]3O)CCCC1` was tested. Which outcome did it give?
**A.** inactive
